The source made the active and inactive calls. Rule for the calls: active = hit-call score of the fitted dose curve at least 0.9, where 1 is the maximum; inactive = score below 0.9.
These molecules were tested on Fatty Acid-Binding Protein 1 (FABP1), FABP1 (gene 2168) (assay: LTEA_HepaRG_FABP1: Life Technologies and Expression Analysis (LTEA) Assay for Fatty Acid-Binding Protein 1 (FABP1) using HepaRG (AID 2283494)). Settings: mRNA level, 48 h; actives raise or lower the signal.
Protocol: LTEA_HepaRG is a cell based, multiplexed-readout assay that uses HepaRG, a human liver cell line, with measurements taken at 48 hours after chemical dosing on a 96-well plate.LTEA_HepaRG_FABP1 is one of 102 assay component(s) measured in the LTEA HepaRG cell culture assay. It is a marker of Steatosis.Data from the assay component LTEA_HepaRG_FABP1 was analyzed into 1 endpoint. This assay endpoint, LTEA_HepaRG_FABP1, was analyzed with bidirectional fitting relative to DMSO as the negative control and baseline of activity. Using a type of inducible reporter, measures of mRNA induction for gain or loss-of-signal activity can be used to understand regulation of transcription factor activity. To generalize the intended target to other relatable targets, this assay endpoint is annotated to the transporter intended target family, where the subfamily is fatty acid carrier protein.
A total of 1060 chemcials from the ToxCast library were tested in eight-point concentration-response experiments. Cell culture and cytotoxicity assays were conducted at Thermo Fisher Scientific's Custom Services facility (Madison, WI). A single lot of human HepaRG cells (Thermo Fisher Scientific, Frederick, MD) was used for the cell culture experiments. 96-well format collagen type I coated plates of human HepaRG cells were prepared using established methods. Briefly, cryopreserved HepaRG cells were thawed, plated at a density of approximately 100,000 cells/well in HepaRG Thaw, Plate, and General Purpose media (HPRG770, Thermo Fisher Scientific), and incubated for 48 hours. 0.5% DMSO was selected as vehicle control to balance the requisite need of DMSO in HepaRG cultures to maintain differentiation (for example, baseline metabolism, proportions of hepatocytes vs. cholangiocytes), while enabling further hepatic receptor pathway activation (for example, PXR and CAR) in response to chemical exposure. 48 hours after plating, the culture medium was replaced with HepaRG Serum-Free Incudtion Media. Cells were exposed to each test chemical in duplicate and maintained in CO2 incubators for another 48 hours. Chemical plates were thawed to room temperature and 200x concentrations of treatment groups were prepared. 8-point conentration-reponse curves were made with the highest exposure at 100 uM, followed by half-log dilutions, all in 0.5% DMSO. Each test plate contained variouse controls, induction positive controls (1mM phenobarbital), cytotoxicity positive controls ([…] aflatoxin B1), vehicle controls (0.5% DMSO), and total lysis controls (0.5% DMSO). Cell morphology images were taken using an Essen IncuCyte FLR automated microscope, with six 96-well plates imaged in about 24 minutes. Images were captured and exported and JPEG files. Spent culture media was transfered to black-well plates for the LDH assay, and remaining media was sorted at -80 C for later use. Cells were treated with RLT buffer and frozen until shipped for gene expression analysis. Total RNA was isolated from the cell suspension in 75 uL of Buffer RLT (Qiagen, Germantown, MD 20874) by Quintiles/Expression Analysis (Durham, NC) using a custom isolation procedure. Total RNA from each plate well was transferred to a preamplification plate. Fluidigm's 96.96 Dynamic ArrayTM (Fluidigm, Amsterdam, the Netherlands) technology was used for gene expression analyses by quantitative reverse transcription polymerase chain reaction (qRT-PCR, performed by Quintiles/Expression Analysis, Durham, NC)89. Standard TaqManTM Assays (Applied Biosystems/ThermoFisher Scientific, Foster City, CA) were used to assess the expression of 93 genes selected based on their selectivity and sensitivity to important hepatic receptors known to be modulated by environmental chemicals; importance in human hepatocyte functionality; and hepatotoxicity. […]

Row | Compound | outcome | AC50
1 | Nc1c(Cl)c(F)nc(OCC(=O)O)c1Cl | inactive | –
2 | CCOc1nc(C(Cl)(Cl)Cl)ns1 | inactive | –
3 | CCOP(=S)(OCC)Oc1nc(Cl)n(C(C)C)n1 | inactive | –
4 | C=C(C)CN(CC)c1c([N+](=O)[O-])cc(C(F)(F)F)cc1[N+](=O)[O-] | – | 50 µM (active)
5 | CC(C)Oc1cccc(NC(=O)c2ccccc2C(F)(F)F)c1 | inactive | –
6 | CCNP(=S)(OC)O/C(C)=C/C(=O)OC(C)C (stereo not given) | inactive | –
7 | Nc1c(Cl)c(Cl)nc(C(=O)O)c1Cl | inactive | –
8 | O=c1n(Cl)c(=O)n(Cl)c(=O)n1Cl | inactive | –
9 | COC(=O)N(C(=O)N1CO[C@@]2(C(=O)OC)Cc3cc(Cl)ccc3C2=N1)c1ccc(OC(F)(F)F)cc1 | – | 40 µM (active)
10 | CC1(C)CON(Cc2ccccc2Cl)C1=O | inactive | –
11 | COC(=O)NC(=S)Nc1ccccc1NC(=S)NC(=O)OC | inactive | –
12 | CC(C)N1C(=O)N(c2ccccc2)CSC1=NC(C)(C)C | – | 44.8 µM (active)
13 | CC(C)Nc1nc(Cl)nc(NC(C)C)n1 | – | 19.2 µM (active)
14 | CC(C)N1C(=O)c2ccccc2NS1(=O)=O | inactive | –
15 | CCOc1cc(C(C)(C)C)ccc1C1COC(c2c(F)cccc2F)=N1 (stereo not given) | – | 6.69 µM (active)
16 | O=C(Nc1ccccc1-c1ccc(Cl)cc1)c1cccnc1Cl | – | 33.9 µM (active)
17 | COCc1cnc(C2=NC(C)(C(C)C)C(=O)N2)c(C(=O)O)c1 (stereo not given) | inactive | –
18 | CC1(C)CCC(=Cc2ccc(Cl)cc2)C1(O)Cn1cncn1 (stereo not given) | – | 4.41 µM (active)
19 | Clc1nc(Cl)nc(Nc2ccccc2Cl)n1 | inactive | –
20 | CSC(=O)c1c(C(F)F)nc(C(F)(F)F)c(C(=O)SC)c1CC(C)C | – | 9.87 µM (active)

Row | Compound | outcome | AC50
21 | N#CN=C1SCCN1Cc1ccc(Cl)nc1 | inactive | –
22 | O=C(O)c1c(Cl)ccc2cc(Cl)cnc12 | inactive | –
23 | Cc1c(COC(=O)[C@@H]2[C@H](/C=C(\Cl)C(F)(F)F)C2(C)C)cccc1-c1ccccc1 | – | 35 µM (active)
24 | Cn1c(-c2ccccc2)cc(-c2ccccc2)[n+]1C | – | 21.9 µM (active)
25 | CCOc1nc(F)cc2nc(S(=O)(=O)Nc3c(Cl)cccc3Cl)nn12 | inactive | –
26 | CCNC(=O)NC(=O)C(C#N)=NOC | inactive | –
27 | COP(=O)(OC)O/C(C)=C/C(=O)N(C)C | inactive | –
28 | Clc1cccc(C(Cl)(Cl)Cl)n1 | inactive | –
29 | OC(c1ccc(Cl)cc1)(c1ccc(Cl)cc1)C(Cl)(Cl)Cl | – | 63.2 µM (active)
30 | COP(=S)(OC)Oc1ccc([N+](=O)[O-])c(C)c1 | inactive | –
31 | CNC(=O)N(C)c1nnc(C(C)(C)C)s1 | inactive | –
32 | CC(C)NC(=O)N1CC(=O)N(c2cc(Cl)cc(Cl)c2)C1=O | – | 13.2 µM (active)
33 | CCC(C)n1c(=O)[nH]c(C)c(Br)c1=O (stereo not given) | – | 24.6 µM (active)
34 | CCSC(=O)N1CCCCCC1 | inactive | –
35 | O=P(O)(O)CCCl | inactive | –
36 | Cc1cc(C)nc(Nc2ccccc2)n1 | inactive | –
37 | COc1cc(OC)nc(NC(=O)NS(=O)(=O)c2ncccc2OCC(F)(F)F)n1 | inactive | –
38 | CCN(CC)c1nc(C)cc(OP(=S)(OC)OC)n1 | – | 50 µM (active)
39 | CNC(=O)Oc1cccc2ccccc12 | inactive | –
40 | Cc1nc(N(C)C)nc(OC(=O)N(C)C)c1C | inactive | –

Source: PubChem BioAssay (EPA / NIEHS)
